The target of experiment [1] is Sodium channel protein type 1 subunit alpha (Rattus norvegicus) (UniProt P04774). The experiment is described as follows: NVS_IC_rNaCh_site2: NovaScreen (NVS) Ion Channel Assay for rat Sodium Channel, Site 2 (NaCh) (AID 2283322).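 Further: hit means loss of radioligand binding signal relative to DMSO so AC50 marks displacement.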 The procedure, abridged: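 Membranes: rat forebrain. Format: competitive radioligand displacement, filter separation, scintillation readout, 1 h exposure. Primary screen in duplicate at 25 uM; actives retested in concentration series.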

The target in experiment [2] is rat Gamma-Aminobutyric Acid Type A Receptor, Non-Selective (GABAR-NonSelective), Gabra1 (gene 29705) (UniProt P62813). The experiment in a line: NVS_LGIC_rGABAR_NonSelective: NovaScreen (NVS) Ligand-Gated Ion Channel Assay for rat Gamma-Aminobutyric Acid Type A Receptor, Non-Selective (GABAR-NonSelective) (AID 2283326). The procedure, abridged:
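Radioligand displacement on rat whole-brain extract, 1 h, filter scintillation readout; signal loss fitted versus DMSO. Primary screen in duplicate at 25 uM; hits (e.g. ≥30% inhibition) retested in concentration-response up to 50 uM.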

In experiment [3] the target is human Serotonin, 5-Hydroxytryptamine Receptor 3 (5HT3), HTR3A (gene 3359) (UniProt P46098). The experiment is described as follows: NVS_LGIC_h5HT3: NovaScreen (NVS) Ligand-Gated Ion Channel Assay for human Serotonin, 5-Hydroxytryptamine Receptor 3 (5HT3) (AID 2283325). The procedure, abridged: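 Radioligand displacement binding to human 5-HT3 from HEK293 membranes, read by filter-based scintillation counting after 1 h. Screen at 25 uM in duplicate; chemicals passing threshold were retested in concentration-response up to 50 uM.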

A further experiment deals with NCBI gene 24521. The experiment is described as follows: NVS_IC_rKATPCh: NovaScreen (NVS) Ion Channel Assay for rat Potassium Channel, ATP-Sensitive (KATPCh) (AID 2283319). The procedure, abridged:
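Rat cortical membranes; radioligand binding at ATP-sensitive K channel site, filter-based scintillation counting 2 h after dosing. Single-point duplicate screen at 25 uM, hits rerun in concentration-response up to 50 uM; loss of signal versus DMSO.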

Another experiment concerns the target Adra2b (gene 24174) (UniProt P19328). The experiment is described as follows: NVS_GPCR_rmAdra2B: NovaScreen (NVS) G Protein-Coupled Receptor Assay for hybird cells Adrenergic, Alpha 2B Receptor (Adra2B) (AID 2283306). The procedure, abridged: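 Radioligand filter-binding assay on membrane proteins from neuroglioma/blastoma hybrid cells (rodent), 1 h after dosing; scintillation counting, loss of signal vs DMSO. Primary screen in duplicate at 25 uM, actives then run in concentration series.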

Experiment [4] addresses rat Neurokinin-1 Receptor (NK1), Tacr1 (gene 24807) (UniProt P14600). The experiment is described as follows: NVS_GPCR_rNK1: NovaScreen (NVS) G Protein-Coupled Receptor Assay for rat Neurokinin-1 Receptor (NK1) (AID 2283309). The procedure, abridged:
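Rat submaxillary gland membranes; radioligand displacement read by filter-based scintillation counting after 1 h. Primary screen in duplicate at 25 uM; actives retested in concentration series; loss of binding fitted versus DMSO.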

For experiment [5], the target named is rat Opioid Receptor, Non-selective Sodium (Na+) Binding, Oprm1 (gene 25601) (UniProt P33535). The experiment is described as follows: NVS_GPCR_rOpiate_NonSelectiveNa: NovaScreen (NVS) G Protein-Coupled Receptor Assay for rat Opioid Receptor, Non-selective Sodium (Na+) Binding (AID 2283311). The procedure, abridged: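 Rat forebrain membranes, radioligand displacement with filter scintillation counting, 1.5 h incubation. Screened in duplicate at 25 µM; hits then run in concentration-response up to 50 µM; loss of binding fitted versus DMSO.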

For experiment [6], the target named is rat Opioid Receptor, Non-selective Binding, Oprm1 (gene 25601) (UniProt P33535). The experiment in a line: NVS_GPCR_rOpiate_NonSelective: NovaScreen (NVS) G Protein-Coupled Receptor Assay for rat Opioid Receptor, Non-selective Binding (AID 2283318). The procedure, abridged:
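Rat forebrain membranes, cell-free radioligand binding with filter-based scintillation counting, read 1.5 h after dosing. Primary screen in duplicate at 25 uM; actives retested in concentration series. Loss of signal versus DMSO baseline scored.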

Experiment [7] has as its target human Peripheral-type Benzodiazepine Receptor (PBR), TSPO (gene 706) (UniProt P30536). The experiment is described as follows: NVS_MP_hPBR: NovaScreen (NVS) Membrane Protein Assay for human Peripheral-type Benzodiazepine Receptor (PBR) (AID 2283331).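 Further: hits reduce radioligand binding relative to DMSO baseline.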 The procedure, abridged: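 Radioligand displacement on human colonic cell membranes, 1 h incubation; bound radioactivity by filtration and scintillation counting. Primary screen in duplicate at 25 uM single concentration, actives followed up in concentration series; loss of binding versus DMSO.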

The target in experiment [8] is rat Vasopressin 1 Receptor (V1), Avpr1a (gene 25107) (UniProt P30560). The experiment is described as follows: NVS_GPCR_rV1: NovaScreen (NVS) G Protein-Coupled Receptor Assay for rat Vasopressin 1 Receptor (V1) (AID 2283316). The procedure, abridged: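 Radioligand binding on rat liver membranes, 1.5 h incubation, filter-based scintillation counting. Single 25 uM screen in duplicate; chemicals meeting threshold (e.g. 30% inhibition) run in concentration-response up to 50 uM.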

For experiment [9], the target named is rat Glutamate, AMPA Site (AMPA), Gria1 (gene 50592) (UniProt P19490). The experiment is described as follows: NVS_LGIC_rAMPA: NovaScreen (NVS) Ligand-Gated Ion Channel Assay for rat Glutamate, AMPA Site (AMPA) (AID 2283324). The procedure, abridged: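 Rat forebrain membranes; radioligand binding read 1 h after dosing by filtration and scintillation counting. Duplicate single-point screen at 25 uM, then concentration-response to 50 uM for threshold hits (e.g. 30% inhibition); loss of signal vs DMSO.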

The target of experiment [10] is rat Neurokinin-3 Receptor (NK3), Tacr3 (gene 24808) (UniProt P16177). The experiment is described as follows: NVS_GPCR_rNK3: NovaScreen (NVS) G Protein-Coupled Receptor Assay for rat Neurokinin-3 Receptor (NK3) (AID 2283310). The procedure, abridged: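 Rat cortical membranes; radioligand binding with filtration and scintillation counting, 2 h after dosing. Primary screen in duplicate at 25 uM, then concentration-response up to 50 uM; loss of binding signal relative to DMSO.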

A short description of experiment [11]: NVS_IC_rCaDHPRCh_L: NovaScreen (NVS) Ion Channel Assay for rat Calcium Channel, Type L, Dihydropyridine Site (CaDHPRCh_L) (AID 2283320). The procedure, abridged: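 Radioligand binding to dihydropyridine site on rat cortical membranes, filter-based scintillation counting, 1 h after dosing. Screened in duplicate at 25 uM; actives rerun in concentration-response up to 50 uM. Loss of signal versus DMSO baseline.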

Experiment [12] concerns the target rat Glutamate, NMDA Agonist Site (GluNMDA), Grin1 (gene 24408) (UniProt P35439). The experiment is described as follows: NVS_LGIC_rGluNMDA_Agonist: NovaScreen (NVS) Ligand-Gated Ion Channel Assay for rat Glutamate, NMDA Agonist Site (GluNMDA) (AID 2283327). The procedure, abridged: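 Rat forebrain membranes, radioligand binding in the agonist-site protocol; 1 h after dosing; filter-based scintillation counting. Single-concentration duplicate screen at 25 uM, then concentration-response up to 50 uM for actives; gain-of-signal vs DMSO.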

The target of experiment [13] is human Constitutive Androstane Receptor (CAR), NR1I3 (gene 9970) (UniProt Q14994). The experiment is described as follows: NVS_NR_hCAR_Agonist: NovaScreen (NVS) Nuclear Receptor Binding Assay for human Constitutive Androstane Receptor Agonism (CAR) (AID 2283328). The procedure, abridged: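 Cell-free TR-FRET binding readout with extracted human CAR protein, read 1 h after dosing. Gain of signal fitted against DMSO baseline. Single-concentration duplicates at 25 uM, then concentration-response up to 50 uM for actives.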

In experiment [14] the target is rat Somatostatin Receptor (SST), Sstr1 (gene 25033) (UniProt P28646). The experiment is described as follows: NVS_GPCR_rSST: NovaScreen (NVS) G Protein-Coupled Receptor Assay for rat Somatostatin Receptor (SST) (AID 2283314). The procedure, abridged:
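Rat forebrain membranes; radioligand displacement read by filter-based scintillation counting 1 h after dosing. Primary screen in duplicate at 25 uM. Actives (e.g., 30% inhibition) were rerun as concentration-response to 50 uM max and fitted against DMSO.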

Records with an inconclusive call do not appear. The source made the active and inactive calls. How the source made its calls: active means hit-call score of the fitted dose curve at least 0.9, where 1 is the maximum; inconclusive means response in the unintended direction; inactive means score below 0.9.

Sequence of Adra2b (gene 24174) (P19328 whole entry, looked up): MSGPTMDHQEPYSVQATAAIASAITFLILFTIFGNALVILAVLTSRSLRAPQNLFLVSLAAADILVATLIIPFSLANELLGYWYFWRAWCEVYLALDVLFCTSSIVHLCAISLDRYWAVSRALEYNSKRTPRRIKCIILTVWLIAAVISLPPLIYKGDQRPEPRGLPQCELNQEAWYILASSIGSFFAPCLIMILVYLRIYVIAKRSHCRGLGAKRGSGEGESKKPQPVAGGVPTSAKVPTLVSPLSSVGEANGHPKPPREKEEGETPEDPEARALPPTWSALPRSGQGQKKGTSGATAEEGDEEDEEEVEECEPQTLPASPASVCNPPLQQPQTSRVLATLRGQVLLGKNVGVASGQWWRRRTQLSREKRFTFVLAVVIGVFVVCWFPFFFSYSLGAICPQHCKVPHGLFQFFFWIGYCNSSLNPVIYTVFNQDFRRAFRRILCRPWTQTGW
Sequence of human Serotonin, 5-Hydroxytryptamine Receptor 3 (5HT3), HTR3A (gene 3359) (P46098 whole entry, looked up): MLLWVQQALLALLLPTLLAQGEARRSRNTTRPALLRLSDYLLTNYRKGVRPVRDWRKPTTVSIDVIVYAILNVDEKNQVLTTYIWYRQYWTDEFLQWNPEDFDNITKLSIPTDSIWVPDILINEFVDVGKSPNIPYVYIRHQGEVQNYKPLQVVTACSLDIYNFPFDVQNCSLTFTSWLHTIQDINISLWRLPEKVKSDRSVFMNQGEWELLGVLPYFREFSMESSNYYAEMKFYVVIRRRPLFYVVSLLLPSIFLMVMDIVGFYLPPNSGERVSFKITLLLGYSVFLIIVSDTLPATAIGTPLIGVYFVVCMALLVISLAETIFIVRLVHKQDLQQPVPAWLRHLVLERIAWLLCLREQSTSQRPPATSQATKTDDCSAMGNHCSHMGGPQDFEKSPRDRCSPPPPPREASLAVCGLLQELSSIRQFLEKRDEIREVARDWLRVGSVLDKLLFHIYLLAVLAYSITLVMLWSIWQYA
Sequence of human Peripheral-type Benzodiazepine Receptor (PBR), TSPO (gene 706) (P30536 whole entry, looked up): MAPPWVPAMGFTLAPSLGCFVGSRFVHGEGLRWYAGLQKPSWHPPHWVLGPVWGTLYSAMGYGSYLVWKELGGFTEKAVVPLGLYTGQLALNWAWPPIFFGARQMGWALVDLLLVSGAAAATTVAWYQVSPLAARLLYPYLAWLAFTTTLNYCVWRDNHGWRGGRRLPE
Sequence of rat Neurokinin-1 Receptor (NK1), Tacr1 (gene 24807) (P14600 whole entry, looked up): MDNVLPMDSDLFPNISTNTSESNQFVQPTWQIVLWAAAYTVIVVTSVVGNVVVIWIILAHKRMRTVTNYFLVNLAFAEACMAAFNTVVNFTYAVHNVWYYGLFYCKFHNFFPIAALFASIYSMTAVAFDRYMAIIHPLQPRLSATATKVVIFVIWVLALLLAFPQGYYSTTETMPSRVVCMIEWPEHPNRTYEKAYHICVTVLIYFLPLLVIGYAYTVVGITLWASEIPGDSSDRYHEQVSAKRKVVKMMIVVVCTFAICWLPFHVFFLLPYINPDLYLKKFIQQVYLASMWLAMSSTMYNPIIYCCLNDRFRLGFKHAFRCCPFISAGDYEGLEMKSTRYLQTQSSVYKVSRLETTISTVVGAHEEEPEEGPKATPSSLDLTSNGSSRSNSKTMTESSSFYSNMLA
Sequence of rat Opioid Receptor, Non-selective Sodium (Na+) Binding, Oprm1 (gene 25601) (P33535 whole entry, looked up): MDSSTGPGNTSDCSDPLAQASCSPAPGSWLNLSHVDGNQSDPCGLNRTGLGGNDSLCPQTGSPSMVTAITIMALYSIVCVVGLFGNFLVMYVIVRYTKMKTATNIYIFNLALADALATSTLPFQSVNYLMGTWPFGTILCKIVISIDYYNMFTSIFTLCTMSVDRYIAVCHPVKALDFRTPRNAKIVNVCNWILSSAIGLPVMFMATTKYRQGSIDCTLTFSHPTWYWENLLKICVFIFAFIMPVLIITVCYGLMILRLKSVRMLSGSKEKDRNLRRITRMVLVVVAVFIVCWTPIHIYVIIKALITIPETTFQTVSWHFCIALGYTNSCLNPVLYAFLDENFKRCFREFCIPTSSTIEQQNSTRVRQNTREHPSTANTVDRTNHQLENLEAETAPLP
Sequence of rat Opioid Receptor, Non-selective Binding, Oprm1 (gene 25601) (P33535 whole entry, looked up): as above
Sequence of rat Neurokinin-3 Receptor (NK3), Tacr3 (gene 24808) (P16177 whole entry, looked up): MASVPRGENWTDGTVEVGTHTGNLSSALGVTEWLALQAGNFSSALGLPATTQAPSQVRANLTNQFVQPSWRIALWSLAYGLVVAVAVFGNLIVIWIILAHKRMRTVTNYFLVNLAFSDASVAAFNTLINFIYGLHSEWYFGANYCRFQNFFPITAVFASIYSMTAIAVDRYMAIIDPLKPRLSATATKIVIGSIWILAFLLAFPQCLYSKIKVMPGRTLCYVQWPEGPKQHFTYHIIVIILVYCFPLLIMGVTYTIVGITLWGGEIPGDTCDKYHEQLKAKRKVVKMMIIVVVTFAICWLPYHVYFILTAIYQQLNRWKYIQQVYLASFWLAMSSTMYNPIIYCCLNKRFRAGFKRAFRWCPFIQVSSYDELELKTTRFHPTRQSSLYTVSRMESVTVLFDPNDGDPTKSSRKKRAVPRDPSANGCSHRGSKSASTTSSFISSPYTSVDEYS
Sequence of rat Somatostatin Receptor (SST), Sstr1 (gene 25033) (P28646 whole entry, looked up): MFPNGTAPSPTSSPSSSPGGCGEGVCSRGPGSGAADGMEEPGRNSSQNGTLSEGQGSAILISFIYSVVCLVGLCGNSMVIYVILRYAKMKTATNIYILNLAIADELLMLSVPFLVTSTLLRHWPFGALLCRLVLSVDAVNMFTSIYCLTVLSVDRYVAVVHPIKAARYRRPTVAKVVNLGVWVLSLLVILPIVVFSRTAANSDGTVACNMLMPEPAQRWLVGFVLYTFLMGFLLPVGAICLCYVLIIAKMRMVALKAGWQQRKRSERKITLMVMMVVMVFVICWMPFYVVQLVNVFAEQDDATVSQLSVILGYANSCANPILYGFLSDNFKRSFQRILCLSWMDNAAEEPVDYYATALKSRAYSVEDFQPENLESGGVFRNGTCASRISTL
Sequence of human Constitutive Androstane Receptor (CAR), NR1I3 (gene 9970) (Q14994 whole entry, looked up): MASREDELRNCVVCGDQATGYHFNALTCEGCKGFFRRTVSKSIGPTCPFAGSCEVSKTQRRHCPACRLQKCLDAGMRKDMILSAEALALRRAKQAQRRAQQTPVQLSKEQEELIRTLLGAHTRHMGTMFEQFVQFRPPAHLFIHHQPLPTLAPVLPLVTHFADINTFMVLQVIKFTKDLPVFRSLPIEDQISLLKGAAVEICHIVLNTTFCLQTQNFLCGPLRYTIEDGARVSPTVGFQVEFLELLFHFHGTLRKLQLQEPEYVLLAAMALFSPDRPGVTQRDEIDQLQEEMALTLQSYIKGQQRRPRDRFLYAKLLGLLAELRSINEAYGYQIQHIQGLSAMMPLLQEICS
Sequence of rat Vasopressin 1 Receptor (V1), Avpr1a (gene 25107) (P30560 whole entry, looked up): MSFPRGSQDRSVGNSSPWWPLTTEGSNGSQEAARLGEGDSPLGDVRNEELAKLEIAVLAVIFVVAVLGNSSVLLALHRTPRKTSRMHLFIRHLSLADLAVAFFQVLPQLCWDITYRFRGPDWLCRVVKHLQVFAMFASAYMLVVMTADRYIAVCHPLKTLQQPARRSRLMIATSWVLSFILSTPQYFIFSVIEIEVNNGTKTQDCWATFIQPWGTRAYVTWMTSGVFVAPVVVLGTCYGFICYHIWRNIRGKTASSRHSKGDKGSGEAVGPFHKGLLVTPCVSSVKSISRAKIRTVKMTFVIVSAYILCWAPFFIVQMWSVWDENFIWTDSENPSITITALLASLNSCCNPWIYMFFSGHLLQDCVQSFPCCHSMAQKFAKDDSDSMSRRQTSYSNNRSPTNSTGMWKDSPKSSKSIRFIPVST
Sequence of rat Gamma-Aminobutyric Acid Type A Receptor, Non-Selective (GABAR-NonSelective), Gabra1 (gene 29705) (P62813 whole entry, looked up): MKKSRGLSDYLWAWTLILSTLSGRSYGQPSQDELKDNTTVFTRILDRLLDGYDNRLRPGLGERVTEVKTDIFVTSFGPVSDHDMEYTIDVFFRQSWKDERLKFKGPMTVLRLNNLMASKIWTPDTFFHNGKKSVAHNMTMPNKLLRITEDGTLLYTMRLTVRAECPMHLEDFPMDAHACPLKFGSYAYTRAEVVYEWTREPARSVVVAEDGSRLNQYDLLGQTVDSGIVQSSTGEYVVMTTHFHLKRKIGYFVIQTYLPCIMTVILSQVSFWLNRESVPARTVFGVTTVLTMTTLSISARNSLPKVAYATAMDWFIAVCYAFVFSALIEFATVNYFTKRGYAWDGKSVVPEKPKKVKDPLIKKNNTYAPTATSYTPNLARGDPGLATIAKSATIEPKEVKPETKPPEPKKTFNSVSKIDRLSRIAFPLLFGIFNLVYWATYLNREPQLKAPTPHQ

One may read the AC50 as the concentration at which the activity in the assay is half-maximal. Turning to `NC(=O)N1c2ccccc2C=Cc2ccccc21`, the compound was called inactive in [1]. Also, the AC50 in experiment [2] was 4.66 µM (active).

Consider `O=c1[nH]cnc2c1ncn2[C@H]1CC[C@@H](CO)O1`, for which, in experiment [3], the call was inactive.

Consider `Cc1ccc(S(=O)(=O)NC(=O)NN2CCCCCC2)cc1`, for which, in the experiment with NCBI gene 24521, the AC50 was 3.58 µM (active).

Take `c1ccc2c(c1)-c1cccc3c1c-2cc1ccccc13`: the result in [3] was inactive.

For the compound `Cc1nccn1-c1ccc(Sc2cccc(C3(C(N)=O)CCOCC3)c2)cc1`, the AC50 is 8.46 µM (active) with Adra2b (gene 24174), 25 µM (active) in [4] and 17.7 µM (active) in [1]. For the same compound, the outcome in experiment [5] and in experiment [6] was inactive.

For the compound `C[C@@H](Oc1ccc(CNC(=O)c2cccnc2Oc2ccc3c(c2)OCO3)c(F)c1)C(=O)O`, the concentration at half-maximal activity (AC50) in [7] was 20.8 µM (active).

As to `CCN(CC)C(=S)SSC(=S)N(CC)CC`, the call in experiment [5], in [9] and in [3] was inactive. The AC50 is 15.6 µM (active) in [8] and 3.21 µM (active) in experiment [7].

For `CCCCCCCCCCCCCCCCOS(=O)(=O)O`, the AC50 in [3] was 17.3 µM (active).

Regarding `O=C(O)c1ccc2c(c1)nc(C(=O)NC1CCN(C3CC3)CC1)n2Cc1cc(-c2ccc(Cl)s2)on1`, the AC50 with Adra2b (gene 24174) was 0.395 µM (active).

Consider `CC(C)C(=O)Nc1ccc([N+](=O)[O-])c(C(F)(F)F)c1`, for which the compound was called inactive in [7].

As to `CCn1nc(C)c2c1C(=O)NCC(c1ccc(O)cc1)=N2`, the compound was called inactive (in [4]; in experiment [10]; in experiment [6]; in the experiment on NCBI gene 24521; in experiment [11]; in [1]). In addition, the call in experiment [3] and in experiment [12] was inactive.

Consider `Cc1nc(-c2ccccn2)ncc1C(=O)Nn1cc(C)c2cc(F)ccc21`, for which the call in experiment [13] was inactive.

Turning to `CCCCCCCC/C=C\CCCCCCCC(=O)OC[C@@H](O)[C@H]1OC[C@H](O)[C@H]1O`, the outcome with Adra2b (gene 24174) was inactive.

`c1ccc2cc3ccccc3cc2c1`: the result in experiment [7] was inactive.

In the case of `CCCCCCCC1CCC(=O)O1` (stereo unspecified), the compound was classed as inactive in experiment [14].
